Assay results: PubChem BioAssay (Tox21)
Results filed as inconclusive are left out. Entries that show only a call come without a potency. A structure can be active in one record and inactive in another. Activity calls are given as the source filed them. Unless noted, calls come from the whole dose curve; as a rule, active = well fitted curve in the direction sought with a large enough effect in the repeat runs; inconclusive = weak or mixed curves; inactive = no such curve, though single readings can be large; an effect the other way counts as inactive or inconclusive.

Tests used:
[1] = qHTS assay to identify small molecule agonists of the sonic hedgehog signaling (Shh) pathway (AID 1259368; calls by dose curve;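 note: NIH/3T3-derived 3T3Gli1-Luc cells carrying a stable Gli1-driven firefly luciferase reporter; series mostly up to about 92 µM; nearly all actives have a fitted effect of over 15% in size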)
In short: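 Cells of a mouse NIH/3T3 clone stably expressing luciferase under the Gli1 transcriptional response element are exposed to test chemicals for 24 hr at 37 C. Pathway activation is detected as a rise in luminescence.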

[2] = qHTS assay to identify small molecule antagonists of the sonic hedgehog signaling (Shh) pathway (AID 1259369; calls by dose curve; note: nearly all actives have a fitted effect of over 45% in size)
In short: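 Cells are plated and held 4hr at 37 C, compounds (DMSO) are pinned in, conditioned medium is added to stimulate the pathway, and after 24hr luciferase reagent is added for 30min before luminescence is read.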

[3] = target: Estrogen receptor beta (Homo sapiens) (UniProt Q92731); experiment: qHTS assay to identify small molecule agonists of the estrogen receptor beta (ER-beta) signaling pathway (AID 1259377; active = well fitted activation curve with a large enough effect in the signal ratio in the repeat runs, not every such curve was filed as active; the % refers to the signal ratio)
Sequence of Estrogen receptor beta (Homo sapiens) (Q92731 whole entry, looked up): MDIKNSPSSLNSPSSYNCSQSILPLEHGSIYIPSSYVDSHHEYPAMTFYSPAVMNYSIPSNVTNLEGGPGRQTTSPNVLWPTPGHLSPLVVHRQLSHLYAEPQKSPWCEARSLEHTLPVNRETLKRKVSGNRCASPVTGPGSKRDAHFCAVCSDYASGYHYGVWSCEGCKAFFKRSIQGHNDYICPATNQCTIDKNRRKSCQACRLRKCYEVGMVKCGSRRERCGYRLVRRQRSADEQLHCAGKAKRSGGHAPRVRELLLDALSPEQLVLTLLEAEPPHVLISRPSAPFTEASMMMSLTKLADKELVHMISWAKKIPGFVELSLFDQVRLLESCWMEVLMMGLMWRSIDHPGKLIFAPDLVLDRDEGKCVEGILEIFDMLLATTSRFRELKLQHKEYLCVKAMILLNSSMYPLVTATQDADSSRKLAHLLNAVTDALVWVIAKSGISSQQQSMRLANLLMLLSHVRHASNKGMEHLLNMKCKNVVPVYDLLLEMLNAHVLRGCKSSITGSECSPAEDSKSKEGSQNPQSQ
In short: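 Measured by fluorescence intensity from a B/G FRET beta-lactamase substrate (2 h, room temperature) in ER-beta-UAS-bla HEK293T cells treated with DMSO-dissolved compounds for 16 hr at 37C and 5% CO2.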

[4] = target: Estrogen receptor beta (Homo sapiens) (UniProt Q92731); experiment: qHTS assay to identify small molecule antagonists of the estrogen receptor beta (ER-beta) signaling pathway (AID 1259378; active = well fitted inhibition curve with a large enough effect in the signal ratio in the repeat runs, not every such curve was filed as active; the % refers to the signal ratio)
In short: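 ER-beta-UAS-bla HEK293T (GripTite) cells in 2% charcoal-stripped FBS medium were preincubated 6 hr at 37C, dosed with compound, then stimulated with 1 nM E2 (final) for 16 hr; beta-lactamase reporter read by B/G FRET fluorescence after 2 hr substrate loading.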

[5] = qHTS assay to identify small molecule agonists of the androgen receptor (AR) signaling pathway in the presence of an antagonist - cell viability counter screen (AID 1259379);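 note: MDA-kb2 human breast cancer cells carrying an MMTV luciferase reporter; series mostly up to about 92 µM; nearly all actives have a fitted effect of over 25% in size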
In short: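 Cytotoxicity is assessed by CellTiter-Fluor in MDA-kb2 cells carrying an MMTV-driven luciferase reporter. Cells receive 3.0uM nilutamide plus compounds at 15 concentrations and incubate 16 hr at 37C without CO2 before fluorescence reading.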

[6] = qHTS assay to identify small molecule agonists of the estrogen receptor beta (ER-beta) signaling pathway - cell viability counter screen (AID 1259380); note: nearly all actives have a fitted effect of over 30% in size; note: potency is the fitted concentration of half-maximal effect
In short: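 Cytotoxicity is measured in parallel with the reporter screen: after 16 hr compound exposure at 37C and a 2 hr LiveBLAzer step, CellTiter-Glo is added to the same ER-beta-UAS-bla HEK293T wells and luminescence read after 30 min.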

[7] = qHTS assay to identify small molecule antagonists of the estrogen receptor beta (ER-beta) signaling pathway - cell viability counter screen (AID 1259382); note: series mostly up to about 92 µM; nearly all actives have a fitted effect of over 55% in size
In short: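 Cytotoxicity counter screen multiplexed with the beta-lactamase antagonist assay: GripTite HEK293T ER-beta-bla cells were treated 16 hr with test chemicals in the presence of 1nM 17-beta-estradiol, and viability was measured by CellTiter-Glo.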

[8] = qHTS assay to identify small molecule agonists or antagonists of the thyroid stimulating hormone receptor (TSHR) signaling pathway - wild type cell line counter screen (AID 1259384; calls by dose curve)
In short: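 Wild-type HEK293 cells were plated 18 h at 37 C/5% CO2, pin-dosed with compound plus Ro20-1724 medium, held 30 min at room temperature, then given cAMP-d2 and anti-cAMP-cryptate; fluorescence was read after 1 h. Fifteen concentrations, triplicate.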

[9] = target: Thyrotropin receptor (Homo sapiens) (UniProt P16473); experiment: qHTS assay to identify small molecule antagonists of the thyroid stimulating hormone receptor (TSHR) signaling pathway (AID 1259385; calls by dose curve; note: nearly all actives have a fitted effect of over 20% in size)
Sequence of Thyrotropin receptor (Homo sapiens) (P16473 whole entry, looked up): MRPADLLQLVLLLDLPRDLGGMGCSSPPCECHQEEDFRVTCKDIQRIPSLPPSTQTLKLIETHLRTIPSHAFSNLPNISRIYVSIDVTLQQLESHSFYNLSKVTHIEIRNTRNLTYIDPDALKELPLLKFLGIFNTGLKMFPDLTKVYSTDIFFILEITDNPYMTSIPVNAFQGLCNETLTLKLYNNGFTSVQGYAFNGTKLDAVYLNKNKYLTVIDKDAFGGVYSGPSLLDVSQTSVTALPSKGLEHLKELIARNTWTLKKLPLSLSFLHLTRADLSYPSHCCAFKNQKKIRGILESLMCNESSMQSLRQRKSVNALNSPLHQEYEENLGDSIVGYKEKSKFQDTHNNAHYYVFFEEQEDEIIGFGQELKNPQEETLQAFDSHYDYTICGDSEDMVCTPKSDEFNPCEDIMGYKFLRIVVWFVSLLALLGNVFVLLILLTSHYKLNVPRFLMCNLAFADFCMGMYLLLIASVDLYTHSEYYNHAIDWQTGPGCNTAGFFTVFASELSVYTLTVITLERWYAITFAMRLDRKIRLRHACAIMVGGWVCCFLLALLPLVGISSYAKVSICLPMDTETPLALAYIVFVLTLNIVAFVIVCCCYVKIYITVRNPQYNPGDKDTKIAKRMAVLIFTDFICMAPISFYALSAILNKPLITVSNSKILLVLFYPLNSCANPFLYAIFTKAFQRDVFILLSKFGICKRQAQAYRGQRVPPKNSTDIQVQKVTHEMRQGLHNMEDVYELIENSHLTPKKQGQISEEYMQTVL
In short: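 TSHR-HEK293 cells were plated and held 18 h at 37C/5% CO2, then given compound plus Ro20-1724 and stimulated with TSH at 1.5 ng/mL final. After 30 min at room temperature, cAMP was detected with cAMP-d2/anti-cAMP-cryptate (1 h) by fluorescence.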

[10] = qHTS assay to identify small molecule agonists of the estrogen receptor alpha (ER-alpha) signaling pathway in the presence of an antagonist - cell viability counter screen (AID 1259386);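 note: series mostly up to about 92 µM; cells exposed to compounds for 22 h at 37 °C before the viability read; nearly all actives have a fitted effect of over 30% in size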
In short: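 Cytotoxicity was measured in parallel with the ERE-luciferase agonist screen, in the same wells. The cells were VM7Luc4E2, which endogenously express ER-alpha, and treatment was with compounds plus 10.0nM ICI-182,780 for 22hr.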

[11] = target: Progesterone receptor (Homo sapiens) (UniProt P06401); experiment: qHTS assay to identify small molecule agonists of the progesterone receptor (PR) signaling pathway (AID 1346784; calls by dose curve; note: nearly all actives have a fitted effect of over 30% in size)
Sequence of Progesterone receptor (Homo sapiens) (P06401 whole entry, looked up): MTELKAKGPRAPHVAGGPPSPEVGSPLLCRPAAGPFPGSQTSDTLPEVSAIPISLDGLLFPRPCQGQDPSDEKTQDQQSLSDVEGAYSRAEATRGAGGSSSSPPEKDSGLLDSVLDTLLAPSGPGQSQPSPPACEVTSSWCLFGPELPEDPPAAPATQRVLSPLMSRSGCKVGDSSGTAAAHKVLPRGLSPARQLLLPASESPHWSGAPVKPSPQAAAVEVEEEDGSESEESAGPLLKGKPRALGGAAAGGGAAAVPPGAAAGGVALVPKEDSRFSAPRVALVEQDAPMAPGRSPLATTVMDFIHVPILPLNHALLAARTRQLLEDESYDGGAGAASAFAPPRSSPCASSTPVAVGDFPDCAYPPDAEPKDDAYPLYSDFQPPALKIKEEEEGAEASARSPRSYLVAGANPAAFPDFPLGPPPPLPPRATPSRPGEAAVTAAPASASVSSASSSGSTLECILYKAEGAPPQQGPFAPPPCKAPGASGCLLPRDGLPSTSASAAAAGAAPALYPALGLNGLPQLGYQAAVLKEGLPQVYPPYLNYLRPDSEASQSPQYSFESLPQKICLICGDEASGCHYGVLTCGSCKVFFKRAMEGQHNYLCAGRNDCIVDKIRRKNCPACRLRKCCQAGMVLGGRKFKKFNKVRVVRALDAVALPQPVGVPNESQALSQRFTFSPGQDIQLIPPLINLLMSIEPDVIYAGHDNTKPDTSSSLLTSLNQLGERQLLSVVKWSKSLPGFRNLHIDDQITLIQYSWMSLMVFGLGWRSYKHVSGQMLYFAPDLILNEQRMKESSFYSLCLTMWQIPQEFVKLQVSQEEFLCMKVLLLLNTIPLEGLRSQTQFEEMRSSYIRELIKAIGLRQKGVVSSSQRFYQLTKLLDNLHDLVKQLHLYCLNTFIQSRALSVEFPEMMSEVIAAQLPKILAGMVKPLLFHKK
In short: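 The screen uses PR-UAS-bla HEK 293T cells in charcoal-stripped serum (2%). Compounds are applied for 16 hr at 37C after a 6 hr pre-incubation, and reporter activity is detected with a FRET beta-lactamase substrate after 2 hr at room temperature.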

[12] = target: Progesterone receptor (Homo sapiens) (UniProt P06401); experiment: qHTS assay to identify small molecule antagonists of the progesterone receptor (PR) signaling pathway (AID 1346795; active = well fitted inhibition curve with a large enough effect in the signal ratio in the repeat runs, not every such curve was filed as active; the % refers to the signal ratio)
In short: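 After 6 hr plating at 37C in 2% stripped-serum medium, PR-UAS-bla HEK293T cells got compounds, then 1 nM R5020. Sixteen hours later, LiveBLAzer substrate was applied for 2 hr at room temperature and fluorescence was recorded.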

[13] = qHTS assay to identify small molecule antagonists of the progesterone receptor (PR) signaling pathway - cell viability counter screen (AID 1346798); note: series mostly up to about 92 µM; nearly all actives have a fitted effect of over 50% in size
In short: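 Viability was determined by ATP-based luminescence (CellTiter-Glo) in PR-UAS-bla HEK293T cells cultured in 2% charcoal-stripped serum and incubated 16 hr with compounds under R5020 stimulation.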

[14] = qHTS assay to identify small molecule agonists of the progesterone receptor (PR) signaling pathway - cell viability counter screen (AID 1346799; calls by dose curve; note: nearly all actives have a fitted effect of over 45% in size)
In short: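 Viability was scored by ATP luminescence (CellTiter-Glo, 30 min, room temperature) in the same wells used for the reporter readout, after 16 hr compound exposure of PR-UAS-bla HEK293T cells.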

[15] = qHTS assay to identify small molecule antagonists of the TGF-beta/Smad signaling pathway - cell viability counter screen (AID 1346824); note: nearly all actives have a fitted effect of over 50% in size
In short: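 SBE-bla HEK 293T cells were plated overnight at 37 C, then given compounds in DMSO plus TGF-beta1 (added as 0.25 ng/mL solution) for 5 hr. After the bla read, CellTiter-Glo was added to the same wells and luminescence read after 30 min at room temperature.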

[16] = qHTS assay to identify small molecule agonists of the TGF-beta/Smad signaling pathway - cell viability counter screen (AID 1346829); note: top concentration of the series differs between compounds; nearly all actives have a fitted effect of over 45% in size
In short: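 Cytotoxicity counter screen: CellTiter-Glo luminescence (30 min, room temperature) measured in the SBE-bla HEK 293T reporter wells after 5 hr compound treatment at 37 C and the 2 hr substrate step.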

[17] = qHTS assay to identify small molecule agonists of the TGF-beta/Smad signaling pathway (AID 1346859; active = well fitted activation curve with a large enough effect in the signal ratio in the repeat runs, not every such curve was filed as active; the % refers to the signal ratio; note: series mostly up to about 77 µM)
In short: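 Dual-wavelength fluorescence (460/530 nm emission) quantified beta-lactamase expression under the Smad binding element in HEK 293T cells following 5 hr compound treatment at 37 C.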

[18] = target: Thyrotropin-releasing hormone receptor (Homo sapiens) (UniProt P34981); experiment: qHTS assay to identify small molecule antagonists of the thyrotropin-releasing hormone receptor (TRHR) signaling pathway (AID 1346877; active = well fitted inhibition curve with a large enough effect in the repeat runs, not every such curve was filed as active; note: series mostly up to about 51 µM)
Sequence of Thyrotropin-releasing hormone receptor (Homo sapiens) (P34981 whole entry, looked up): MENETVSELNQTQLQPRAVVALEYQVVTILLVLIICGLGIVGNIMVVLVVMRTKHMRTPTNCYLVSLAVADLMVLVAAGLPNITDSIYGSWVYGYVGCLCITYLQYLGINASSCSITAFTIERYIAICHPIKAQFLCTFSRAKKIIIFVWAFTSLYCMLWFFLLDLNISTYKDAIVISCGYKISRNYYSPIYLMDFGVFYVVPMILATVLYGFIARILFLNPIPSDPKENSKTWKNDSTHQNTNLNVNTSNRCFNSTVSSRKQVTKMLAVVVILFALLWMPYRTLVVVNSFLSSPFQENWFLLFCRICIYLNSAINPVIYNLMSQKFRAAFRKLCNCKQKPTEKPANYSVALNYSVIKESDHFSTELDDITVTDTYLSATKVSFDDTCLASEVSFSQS
In short: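 Antagonism is measured as suppression of the calcium response to 1 nM TRH in TRHR-HEK293 cells that have been dye-loaded for 2 h at 37 °C after overnight plating. Each compound is tested at 15 concentrations in triplicate.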

| SMILES | outcome [1] | Potency [2] | Potency [3] | outcome [4] | Potency [5] | Potency [6] | outcome [7] | outcome [8] | outcome [9] | Potency [10] | Potency [11] | Potency [12] | Potency [13] | outcome [14] | Potency [15] | Potency [16] | outcome [17] | outcome [18] |
| --- | --- | --- | --- | --- | --- | --- | --- | --- | --- | --- | --- | --- | --- | --- | --- | --- | --- | --- |
| O=C(O)COc1ccccc1 | inactive | inactive | inactive | inactive | inactive | inactive | inactive | inactive | inactive | inactive | inactive | inactive | inactive | inactive | inactive | inactive | inactive | inactive |
| CCOc1ccc(N)cc1 | inactive | inactive | inactive | inactive | inactive | inactive | inactive | inactive | inactive | inactive | inactive | inactive | inactive | inactive | inactive | inactive | inactive | inactive |
| ClCCOCCCl | inactive | inactive | inactive | inactive | inactive | inactive | inactive | inactive | inactive | inactive | inactive | inactive | inactive | inactive | inactive | inactive | inactive | inactive |
| N#Cc1ccccn1 | inactive | inactive | inactive | inactive | inactive | inactive | inactive | inactive | inactive | inactive | inactive | inactive | inactive | inactive | inactive | inactive | inactive | inactive |
| O=[N+]([O-])c1ccc(Cl)c(Cl)c1 | inactive | inactive | – | – | inactive | inactive | inactive | inactive | inactive | inactive | inactive | inactive | inactive | inactive | inactive | inactive | inactive | inactive |
| O=C/C=C/c1ccccc1 | inactive | inactive | – | – | inactive | inactive | inactive | inactive | inactive | inactive | inactive | inactive | inactive | inactive | inactive | inactive | inactive | inactive |
| Cc1cccc(N)c1 | inactive | inactive | – | – | inactive | inactive | inactive | – | – | inactive | inactive | inactive | inactive | inactive | inactive | inactive | inactive | inactive |
| Cc1ccc(N=C=O)cc1N=C=O | inactive | inactive | – | – | inactive | 34.3 µM (active) and inactive | inactive | – | – | inactive | inactive | inactive | inactive | inactive | inactive | inactive | inactive | inactive |
| OCC(O)CCl (stereo not given) | inactive | inactive | – | – | inactive | inactive | inactive | inactive | inactive | inactive | – | – | inactive | inactive | inactive | inactive | inactive | – |
